This note sets out measurements from PubChem BioAssay.

The source made the active and inactive calls.

Assay [1] is described as follows: optical density shifts of acrAB sulA E. coli – strain DRC41, OD650, 48 h, E. coli filamentation inducer project, primary screen (AID 1152).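 Note: E. coli MC1000 strain DRC41 lacking acrAB efflux pump and sulA.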 Conditions: higher = more signal, called active from +8 up or from −8 down.
Assay [2] can be described thus: probe aLefty1 binding on compound microarray – biochemical, small-molecule microarray, 635/667 nm fluorescence, primary screen (AID 1153).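 Note: score merges spot fluorescence with signal-to-noise ratio from the scanned slide images.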 Conditions: higher = more signal.
Assay [3] in a line: plasmodial surface anion channel blockers, osmotic lysis – cell-based, P. falciparum Indochina, OD700, 1 h, primary screen (AID 1154). The conditions noted are these: P. falciparum Indochina infected RBC osmotic lysis, higher = more signal, called active from +8 up or from −8 down.
The nature of assay [4]: plasmodial surface anion channel blockers, osmotic lysis – cell-based, P. falciparum Indochina, OD700, 2 h, primary screen (AID 1155).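 Note: lysis reports solute entry through the parasite surface anion channel PSAC.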 Conditions: P. falciparum Indochina infected erythrocytes, higher = more signal, called active from +8 up or from −8 down.
Assay [5] is described as follows: changes in parasitized red cell lysis, either direction – P. falciparum Indochina, OD700, 3 h, PSAC antagonist project, primary screen (AID 1156). The conditions noted are these: P. falciparum-infected erythrocytes, osmotic lysis, higher = more signal, called active from +8 up or from −8 down.
Assay [6] can be described thus: plasmodial surface anion channel blockers, osmotic lysis – cell-based, P. falciparum Indochina, OD700, 18 h, primary screen (AID 1157). Conditions: P. falciparum Indochina infected erythrocytes, osmotic lysis OD700, 18 h; higher = more signal, called active from +8 up or from −8 down.
A short description of assay [7]: S6 kinase pathway phospho-S6 level changes – cell-based, A549, cytoblot, luminescence, serum-stimulated, primary screen (AID 1158).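 Note: serum-stimulated A549 lung adenocarcinoma cells; signal is phosphorylated S6 detected by cytoblot immunostaining with HRP secondary.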 The conditions noted are these: 5 h, higher = more signal.
In assay [8] the target is NADPH oxidase 2 (Homo sapiens) (UniProt P04839). Briefly: compounds shifting NOX2 Amplex Red fluorescence – cell-based, HEK293-NOX2, PMA-stimulated, NOX inhibitor project, primary screen (AID 1159). Note: test concentration not given here. The conditions noted are these: 45 min, higher = more signal, called active from +8 up or from −8 down.
Chain of NADPH oxidase 2 (Homo sapiens) (P04839 whole entry, looked up): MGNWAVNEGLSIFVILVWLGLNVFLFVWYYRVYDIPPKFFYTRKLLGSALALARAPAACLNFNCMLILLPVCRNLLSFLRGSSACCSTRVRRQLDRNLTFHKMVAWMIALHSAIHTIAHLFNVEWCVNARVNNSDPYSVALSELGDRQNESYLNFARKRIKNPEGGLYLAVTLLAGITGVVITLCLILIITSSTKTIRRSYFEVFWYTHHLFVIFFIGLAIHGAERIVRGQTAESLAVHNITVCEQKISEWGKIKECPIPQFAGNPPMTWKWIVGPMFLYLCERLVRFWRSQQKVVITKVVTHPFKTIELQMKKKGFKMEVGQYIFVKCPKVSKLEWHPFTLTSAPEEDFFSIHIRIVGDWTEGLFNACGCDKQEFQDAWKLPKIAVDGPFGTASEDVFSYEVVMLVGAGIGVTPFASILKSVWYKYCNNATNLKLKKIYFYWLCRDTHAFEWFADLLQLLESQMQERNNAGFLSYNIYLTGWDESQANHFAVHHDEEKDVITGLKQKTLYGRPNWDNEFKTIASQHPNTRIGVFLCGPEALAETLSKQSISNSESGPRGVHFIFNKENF
Assay [9] has as its target NADPH oxidase 4 (Homo sapiens) (UniProt Q9NPH5). Briefly: compounds shifting NOX4 Amplex Red fluorescence – cell-based, HEK293-NOX4, tetracycline-induced, NOX inhibitor project, primary screen (AID 1160). Conditions: HEK293-NOX4, Amplex Red H2O2 fluorescence, 45 min; higher = more signal, called active from +8 up or from −8 down.
The target in assay [10] is NADPH oxidase 5 (Homo sapiens) (UniProt Q96PH1). Briefly: compounds shifting NOX5 Amplex Red fluorescence – cell-based, HEK293-NOX5, NOX inhibitor project, primary screen (AID 1161). The conditions noted are these: HEK293-NOX5, ionomycin, 45 min, higher = more signal.
Chain of NADPH oxidase 5 (Homo sapiens) (Q96PH1 whole entry, looked up): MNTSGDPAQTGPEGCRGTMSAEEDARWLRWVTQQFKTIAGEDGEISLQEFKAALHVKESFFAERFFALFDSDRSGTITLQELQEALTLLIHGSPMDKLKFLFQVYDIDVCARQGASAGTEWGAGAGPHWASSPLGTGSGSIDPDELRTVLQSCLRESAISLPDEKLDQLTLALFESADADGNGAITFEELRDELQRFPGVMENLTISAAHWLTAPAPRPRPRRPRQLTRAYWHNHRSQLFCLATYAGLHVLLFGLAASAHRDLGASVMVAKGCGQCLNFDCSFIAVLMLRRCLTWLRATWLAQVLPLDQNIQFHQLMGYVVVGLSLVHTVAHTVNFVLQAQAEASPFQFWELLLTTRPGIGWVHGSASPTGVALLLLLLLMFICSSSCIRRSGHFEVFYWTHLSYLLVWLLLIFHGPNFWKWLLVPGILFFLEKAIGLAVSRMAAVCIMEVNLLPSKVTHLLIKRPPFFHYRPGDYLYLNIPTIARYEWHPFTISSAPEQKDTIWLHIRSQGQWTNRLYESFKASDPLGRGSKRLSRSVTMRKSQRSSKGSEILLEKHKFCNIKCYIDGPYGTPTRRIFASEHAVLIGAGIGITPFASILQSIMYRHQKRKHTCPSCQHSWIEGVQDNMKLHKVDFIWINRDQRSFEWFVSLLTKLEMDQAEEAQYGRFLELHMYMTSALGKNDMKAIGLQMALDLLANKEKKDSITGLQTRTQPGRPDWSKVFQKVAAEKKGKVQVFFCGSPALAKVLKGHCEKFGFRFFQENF

Chain of NADPH oxidase 4 (Homo sapiens) (Q9NPH5 whole entry, looked up): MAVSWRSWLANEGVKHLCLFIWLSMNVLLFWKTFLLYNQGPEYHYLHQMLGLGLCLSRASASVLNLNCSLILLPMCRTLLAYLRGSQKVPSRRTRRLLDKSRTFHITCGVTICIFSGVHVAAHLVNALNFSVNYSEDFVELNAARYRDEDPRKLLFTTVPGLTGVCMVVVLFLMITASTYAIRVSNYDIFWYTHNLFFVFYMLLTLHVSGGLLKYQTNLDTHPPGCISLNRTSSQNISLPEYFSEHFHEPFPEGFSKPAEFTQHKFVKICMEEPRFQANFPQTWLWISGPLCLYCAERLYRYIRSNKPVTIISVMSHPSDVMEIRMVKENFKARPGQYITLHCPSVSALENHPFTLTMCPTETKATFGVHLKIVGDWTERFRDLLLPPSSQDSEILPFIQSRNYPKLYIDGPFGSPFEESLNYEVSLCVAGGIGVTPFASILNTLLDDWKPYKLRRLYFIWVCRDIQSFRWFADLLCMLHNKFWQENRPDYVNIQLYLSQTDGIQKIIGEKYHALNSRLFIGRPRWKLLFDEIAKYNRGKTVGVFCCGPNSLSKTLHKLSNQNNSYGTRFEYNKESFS

Regarding `CC(C)C[C@@H]1NC(=O)[C@H]2C[C@@H](C(=O)NCCCCCCN)[C@@H](c3ccc(O)cc3)N2C1=O`, the z-score in assay [1] was -0.63 (inactive); in [3], 1.9 (inactive); in assay [4], 0.0643 (inactive); in assay [5], -0.265 (inactive); in [6], 0.3 (inactive); in [7], -0.648. The z-score in assay [8] was 1.21 (inactive); in [9], 1.05 (inactive); in assay [10] it was 0.315. Moreover, the composite z-score in assay [2] turned out to be 0.51.

Regarding `CS(=O)(=O)CCOC(=O)C1=CC(CCCO)=CC(c2ccc(CN3CCCC3)cc2)N(Cc2cc3c(cc2Br)OCO3)C=C1C(=O)OCCS(C)(=O)=O` (stereo not given), the z-score is -0.357 (inactive) in assay [1]; 0.246 (inactive) in assay [3]; -0.211 (inactive) in assay [4]; 1.14 (inactive) in assay [5]; 0.111 (inactive) in assay [6]; -0.606 in assay [7]. In addition, the z-score in assay [8] is 2.54 (inactive); in assay [9], 0.524 (inactive); in assay [10], 0.597. Also, the composite z-score in [2] came out at 0.485.

Take `COCCCN1C(=O)[C@@]2(Cc3ccccc31)c1ccccc1C(=O)N(Cc1ccccc1C(F)(F)F)[C@H]2c1ccc(CO)cc1`: the z-score in assay [1] is -0.125 (inactive); in assay [3] it was 0.512 (inactive); in [4], 0.635 (inactive); in assay [5] it was -0.101 (inactive); in [6] it was 0.427 (inactive); in assay [7], 0.0136. Further, the z-score in assay [8] is -0.767 (inactive); in [9] it was -0.607 (inactive); in [10], 0.77. This compound yielded a composite z-score in assay [2] of -0.208.

Take `Cc1ccc(S[C@]2(C(=O)NC(C)C)CC(=O)N(Cc3ccccc3Cl)[C@@H]2c2ccc(CO)cc2I)cc1`: the z-score in assay [1] was -0.462 (inactive); in assay [3], 11.2 (active); in assay [4], 1.44 (inactive); in assay [5], 0.681 (inactive); in [6] it was 0.377 (inactive); in assay [7], -0.487. The z-score in [8] was 0.769 (inactive); in assay [9] it was -1.51 (inactive); in [10], 0.183. Also, the composite z-score in assay [2] was 0.0023.

With `COCCOC(=O)N1C(=O)[C@@]2(c3cc(C#CC4=CCCCC4)ccc31)[C@H](C(=O)Nc1nc3ccccc3s1)[C@H]1C(=O)O[C@H](c3ccccc3)[C@H](c3ccccc3)N1[C@@H]2c1ccccc1OCCO`, the z-score was 0.687 (inactive) in assay [1]; 2.84 (inactive) in [3]; 0.926 (inactive) in assay [4]; -0.0917 (inactive) in assay [5]; 0.436 (inactive) in [6]; 1.93 in [7]. The z-score was 0.102 (inactive) in [8], 0.056 (inactive) in assay [9] and -1.83 in [10]. In assay [2], this compound yielded a composite z-score of 1.43.

In the case of `CN(C)C(=O)[C@@]1(Cc2ccccc2)N=C(c2ccc(OCCCO)cc2)O[C@H]1c1ccccc1N=[N+]=[N-]`, the z-score in [1] is 0.89 (inactive); in [3], 30.4 (active); in assay [4], 27.4 (active); in assay [5], 2.05 (inactive); in [6], 7.06 (inactive); in assay [7], 1.33. Besides, the results for the z-score in [8], in [9] and in assay [10] were -1.93 (inactive), 0.891 (inactive) and -1.22, respectively. In [2], this compound yielded a composite z-score of 0.737.

Turning to `CN1C(=O)C2C=CC(C(O)C3CCCCC3)N(Nc3ccc([N+](=O)[O-])cc3[N+](=O)[O-])C2C1=O` (stereo not given), the z-score is -1.06 (inactive) in [1]; 1.72 (inactive) in assay [3]; 0.519 (inactive) in [4]; -0.226 (inactive) in assay [5]; 0.532 (inactive) in [6]; -0.511 in [7]. Moreover, the results for the z-score in assay [8], in assay [9] and in assay [10] were -1.18 (inactive), 0.889 (inactive) and 0.414, respectively. Moreover, the composite z-score in assay [2] turned out to be 0.181.

Take `COCCCNC(=O)C1N=C(c2ccc(OCCCO)cc2)N(c2ccccc2)O1` (stereo not given): the z-score in [1] was 0.768 (inactive); in assay [3], 18.4 (active); in assay [4] it was 2.14 (inactive); in assay [5], 0.669 (inactive); in [6], 0.325 (inactive); in assay [7], 0.147. The figures for the z-score in assay [8], in assay [9] and in assay [10] were -3.86 (inactive), -0.749 (inactive) and -0.819, respectively. The composite z-score in assay [2] was -0.265.

With `COC(=O)[C@@]1(Cc2ccc(F)cc2)[C@H]2c3cc(C(=O)N(C)C)n(Cc4ccc(S(C)(=O)=O)cc4)c3C[C@H]2CN1C(=O)c1ccccc1`, the z-score was -0.367 (inactive) in [1]; 1.32 (inactive) in assay [3]; 0.495 (inactive) in assay [4]; 1.01 (inactive) in assay [5]; 0.739 (inactive) in assay [6]; -0.594 in [7]. The values for the z-score in [8], in assay [9] and in [10] were 0.713 (inactive), 0.668 (inactive) and 0.274, respectively. Moreover, the composite z-score in [2] was determined as 0.277.

With `C=CCN(Cc1ccccc1)C(=O)C(c1cccs1)N(CCOCCO)C(=O)/C=C\C(=O)O` (stereo not given), the z-score in assay [1] is 2.73 (inactive); in [3] it was 2.39 (inactive); in [4], -0.398 (inactive); in assay [5], 0.213 (inactive); in [6], -0.281 (inactive); in assay [7], 3.21. Moreover, the z-score was -0.00856 (inactive) in assay [8], -0.515 (inactive) in assay [9] and -0.659 in assay [10]. In assay [2], the composite z-score was -0.191.

Consider `O=C(O)[C@@]1(CCS(=O)(=O)c2ccccc2)COC(c2ccc(OCCCO)cc2)=N1`, for which the z-score in assay [1] was -0.513 (inactive); in assay [3], 1.58 (inactive); in [4] it was -0.783 (inactive); in assay [5] it was -0.821 (inactive); in assay [6], -0.392 (inactive); in assay [7], -0.312. Also, the z-score in assay [8] was -0.0194 (inactive); in assay [9], 0.85 (inactive); in assay [10] it was 0.779. The compound also yielded a composite z-score in assay [2] of -0.0601.

Regarding `C=CC[C@]1(C(=O)NCCCOC)N=C(c2ccc(OCCCO)cc2)O[C@H]1c1ccccc1N=[N+]=[N-]`, the z-score in assay [1] is 0.239 (inactive); in assay [3] it was 33.6 (active); in [4], 32.2 (active); in [5] it was 3.35 (inactive); in assay [6], 8.48 (active); in assay [7], -0.403. In addition, the z-score in [8] is -1.06 (inactive); in [9] it was 1.33 (inactive); in [10], -0.678. The composite z-score in [2] was 0.479.

Turning to `CCCCCN1CC=CC23O[C@@H]4/C=C\CCCOC(=O)C4[C@H]2C(=O)N(CCCO)[C@@H]3C1=O` (stereo not given in full), the z-score in assay [1] was 2.27 (inactive); in assay [3], 1.33 (inactive); in [4] it was 0.212 (inactive); in assay [5] it was -1.43 (inactive); in assay [6], -0.678 (inactive); in assay [7] it was 0.696. Moreover, the z-score was 1.46 (inactive) in assay [8], 0.42 (inactive) in [9] and 2.13 in [10]. The same compound had a composite z-score in assay [2] of -0.353.
